Screening results from PubChem.
In the library only some 2.2% were active in any assay of this set; here they are far more common.
TLR4 MyD88 comp = blocks binding of human TLR4 to MyD88; O00206+Q99836; inhibition, % at 8.4 µM; AID 861; actives 0.18% (n = 200,000); HeLa CL3-4 TLR4/MyD88 BLA complementation, FRET ratio; in the data active means inhibition above about 25%;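 further: 0% = vehicle and 100% = reference inhibitor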
TMEM16A inh = mouse TMEM16A channel inhibition, primary screen; actives 1.2% (n = 310,000); AID 588511; normalized B-score (activity score, 25-100; higher = stronger inhibition) at 10 µM; Q8BHY3; HEK293 TMEM16A/YFP iodide influx fluorescence, ionomycin;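 active means ratio plate-corrected score three or more library SD toward inhibition, starting fluorescence score within five deviations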;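 further: score derived from kinetic fluorescence span divided by baseline fluorescence per well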
GRK2 inh = blocks RNA aptamer binding to human GRK2; bead flow cytometry, FAM-aptamer displacement from GRK2; inhibition of aptamer binding, % at 10 µM; P25098; actives 0.59% (n = 330,000);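 active means inhibition of aptamer binding above 40%, roughly 3 SD of noise, on plates passing a quality check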;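 further: median bead fluorescence of bound FAM aptamer so fluorescent compounds give negative values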
NOD2 RIPK2 PPI = inhibitors of human NOD2-RIPK2 interaction; AID 624267; O43353; actives 0.38% (n = 360,000); CHO BLA complementation NOD2-RIPK2, CCF4 ratio; inhibition, % at 4.98 µM; in the data active means inhibition above about 21%;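 further: 0% = vehicle only and 100% = reference blocker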
ANO1 activ = mouse TMEM16A channel activation, primary screen; actives 0.3% (n = 340,000); AID 623877; HEK293 TMEM16A/YFP-H148Q/I152L, iodide quench fluorescence; hits give low values; Q8BHY3; B-score at 10 µM;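 active means fluorescence-ratio B-score plate-corrected deviation score at least 3 library SD below zero, with starting fluorescence score within 5 deviations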;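 further: channel opened by trigger with iodide after compound preincubation; score built on the fluorescence ratio of max minus min over baseline; more negative score means more quench and so TMEM16A activation or potentiation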
TLR9-MyD88 inh = blocks human TLR9 binding to MyD88; Q9NR96+Q99836; CHO BLA complementation TLR9-MyD88, CCF4 FRET ratio; inhibition, % at 4.98 µM; actives 0.21% (n = 340,000); AID 504734;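 active means inhibition above the mean over all tested compounds plus 3 SD, cut at about 21% in these data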;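 further: 0% = DMSO only wells and 100% = clavulanate BLA inhibitor control wells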
TMEM16A reconf = TMEM16A (mouse) chloride channel inhibition, re-confirmation | inhibition, % at 10 µM | AID 652189 | HEK293 TMEM16A/YFP-H148Q, iodide quench fluorescence; ionomycin added to raise cell calcium | actives 39% (n = 2,300) | shares compounds with TMEM16A inh;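 active means mean duplicate percent inhibition, scaled so buffer wells are 0 and the reference blocker 100, over three buffer SD above buffer mean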
HEK293 Ca mobil = calcium mobilization counter-screen hit for TMEM16A inhibitor series. TMEM16A/YFP HEK293, Fluo4 calcium mobilization. calcium response (% of ionomycin), % at 10 µM. shares compounds with TMEM16A inh. actives 2% (n = 2,300);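 active means duplicate-averaged calcium signal over 20% of the ionomycin maximum, relative to buffer baseline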;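 further: each well's signal is peak minus trough fluorescence divided by its pre-addition baseline; 0% = buffer wells and 100% = ionomycin wells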
Parental YFP cnt = counter-screen for TMEM16A inhibitors: effect in parental YFP-HEK293 cells; shares compounds with TMEM16A inh; iodide YFP quench, ionomycin; YFP ratio F(max-min)/F0 at 10 µM; 2,300 tested, under 10 active; AID 652233;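 active means yellow fluorescent protein signal ratio exceeding the buffer control mean by over 5 SD of those controls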;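 further: ratio is mean of duplicate wells from kinetic YFP trace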
ClC-1 inh = rat ClC-1 inhibition, TMEM16A specificity screen; shares compounds with TMEM16A inh; CHO ClC-1-YFP, iodide influx fluorescence quench; iodide control reads 0, buffer control 100; ratio percent, % at 10 µM; 2,300 tested, under 10 active; AID 652236;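 active means duplicate-mean ratio percent above the mean of iodide-only control wells, which defines zero, plus 5 of their SD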;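 further: higher percent means stronger block of ClC-1 iodide influx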
Numbers without * were called inactive.

`COc1cc(C2CC(=O)C3=C(C2)Nc2ncnn2C3c2cccs2)cc(OC)c1OC` (centres undefined) gave TMEM16A inh inactive, GRK2 inh 1, NOD2 RIPK2 PPI -12 and ANO1 activ inactive.
`CCn1c(CNc2ccc(Cl)cc2)nnc1SCC(=O)OC1CCCCC1` gave TLR4 MyD88 comp -1, TMEM16A inh 100*, GRK2 inh 2, NOD2 RIPK2 PPI 0, ANO1 activ inactive, TLR9-MyD88 inh -10, TMEM16A reconf 18%*, HEK293 Ca mobil inactive, Parental YFP cnt -1.2 and ClC-1 inh -8.
CCOC(=O)CNC(=O)C(NC(=O)C1CCC(C)CC1)C(C)CC (centres undefined) was read as TLR4 MyD88 comp -6, TMEM16A inh 25*, GRK2 inh 0, NOD2 RIPK2 PPI -8, ANO1 activ inactive, TLR9-MyD88 inh 8, TMEM16A reconf inactive, HEK293 Ca mobil inactive, Parental YFP cnt -1.1 and ClC-1 inh -2.
Screening O=C1CC(c2ccc(Cl)cc2)Oc2ccc(Cl)cc21 (centres undefined) returned NOD2 RIPK2 PPI -2, ANO1 activ inactive and TLR9-MyD88 inh -8.
COc1ccc(OC)c2c1sc(=NC(=O)c1cccc(N3C(=O)CCC3=O)c1)n2C was read as TLR4 MyD88 comp 12, TMEM16A inh inactive, GRK2 inh 2, NOD2 RIPK2 PPI 9, ANO1 activ inactive and TLR9-MyD88 inh 0.
`CSc1ccccc1-c1nnc(-c2ccc(C)cc2)o1` gave TLR4 MyD88 comp -4, TMEM16A inh 25*, GRK2 inh 1, NOD2 RIPK2 PPI -16, ANO1 activ inactive, TLR9-MyD88 inh 0, TMEM16A reconf inactive, HEK293 Ca mobil inactive, Parental YFP cnt -1.2 and ClC-1 inh 3.
`O=[N+]([O-])c1ccc(N2CCN(C(=S)NC3CCCCC3)CC2)cc1` gave TLR4 MyD88 comp -10, TMEM16A inh 25*, GRK2 inh 1, NOD2 RIPK2 PPI -2, ANO1 activ inactive, TLR9-MyD88 inh -9, TMEM16A reconf inactive, HEK293 Ca mobil inactive, Parental YFP cnt -0.99 and ClC-1 inh -21.
O=C1c2ccccc2C(=O)N1Cc1nn2c(-c3ccc(Cl)cc3)nnc2s1 was read as TMEM16A inh 25*, GRK2 inh 0, NOD2 RIPK2 PPI -35, ANO1 activ inactive, TLR9-MyD88 inh 10, TMEM16A reconf inactive, HEK293 Ca mobil inactive, Parental YFP cnt -0.96 and ClC-1 inh -4.
For CCOc1ccc(NC(=O)C2CCN(C(=O)C3CC(=O)N(c4ccc(C)cc4)C3)CC2)cc1 (centres undefined) the results were TMEM16A inh inactive, GRK2 inh 0, NOD2 RIPK2 PPI -2, ANO1 activ inactive and TLR9-MyD88 inh -11.
CCc1ccc(NC(=O)N(CCCOC(C)C)C2CCN(C(C)=O)CC2)cc1 was read as TLR4 MyD88 comp 4, TMEM16A inh inactive, GRK2 inh 5, NOD2 RIPK2 PPI -5, ANO1 activ inactive and TLR9-MyD88 inh 6.
COc1cccc(C(C)(O)c2nc(-c3ccoc3)cs2)c1 (centres undefined) was read as NOD2 RIPK2 PPI 0.
For CCOC(=O)c1c(NC(=O)CSc2nnc(-c3ccccc3)o2)sc(C(C)=O)c1C the results were TLR4 MyD88 comp -2, TMEM16A inh inactive, GRK2 inh 2, NOD2 RIPK2 PPI -4, ANO1 activ inactive and TLR9-MyD88 inh -8.
Cc1nn(-c2ccc(Cl)cc2)c2[nH]c(CCl)cc(=O)c12 was read as TMEM16A inh 100*, GRK2 inh 0, NOD2 RIPK2 PPI 2, ANO1 activ inactive, TLR9-MyD88 inh -7, TMEM16A reconf 46%*, HEK293 Ca mobil inactive, Parental YFP cnt -1 and ClC-1 inh -10.
Screening CC1CC(C)CN(C(=O)C(Cc2ccccc2)n2cccc2)C1 (centres undefined) returned TMEM16A inh inactive, GRK2 inh 0, NOD2 RIPK2 PPI -5, ANO1 activ inactive and TLR9-MyD88 inh -3.
CCOC(=O)c1cnc(-n2nc(C)cc2C)nc1NC1CCCC1 was read as TMEM16A inh 25*, GRK2 inh 0, NOD2 RIPK2 PPI 4, ANO1 activ inactive, TLR9-MyD88 inh 9, TMEM16A reconf 54%*, HEK293 Ca mobil inactive, Parental YFP cnt -0.95 and ClC-1 inh -38.
Screening COc1ccc(-c2csc(Nc3ccc(C)cn3)n2)cc1OC returned TLR4 MyD88 comp 3, TMEM16A inh inactive, GRK2 inh 0, NOD2 RIPK2 PPI 3, ANO1 activ inactive and TLR9-MyD88 inh -3.
For CSc1ccc(CN(C)C(=O)c2ccc(S(=O)(=O)Nc3ccccc3)cc2)cc1 the results were TMEM16A inh 25*, GRK2 inh 0, NOD2 RIPK2 PPI 5, ANO1 activ inactive, TLR9-MyD88 inh -1, TMEM16A reconf inactive, HEK293 Ca mobil inactive, Parental YFP cnt -1.2 and ClC-1 inh -12.
Cc1ccc(NC(=O)CN2C(=O)COc3ccc(C)cc32)nc1 was read as TLR4 MyD88 comp -3, TMEM16A inh 25*, GRK2 inh 5, NOD2 RIPK2 PPI 9, ANO1 activ inactive, TLR9-MyD88 inh -2, TMEM16A reconf inactive, HEK293 Ca mobil inactive, Parental YFP cnt -0.89 and ClC-1 inh -18.
Screening c1ccc(C(Cc2nc(-c3ccncc3)no2)c2ccccc2)cc1 returned TLR4 MyD88 comp 6, TMEM16A inh 100*, GRK2 inh 5, NOD2 RIPK2 PPI -5, ANO1 activ inactive, TLR9-MyD88 inh -4, TMEM16A reconf 24%*, HEK293 Ca mobil inactive, Parental YFP cnt -0.99 and ClC-1 inh -20.
`CCn1c(=N)n(CC(=O)c2ccc(Br)s2)c2ccccc21` gave TMEM16A inh inactive, GRK2 inh 5, NOD2 RIPK2 PPI 0, ANO1 activ inactive and TLR9-MyD88 inh -2.
